Records with an inconclusive call do not appear. The source made the active and inactive calls. The calls were made as follows: active = hit-call score of the fitted dose curve at least 0.9, where 1 is the maximum; inconclusive = response in the unintended direction; inactive = score below 0.9.
Test: ACEA_AR_antagonist_AUC_viability: ACEA Biosciences xCELLigence Real-Time Cell Analysis on Androgen Receptor Antagonism for Viability (AID 2283776);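 also: area under impedance growth curve at 80 h after dosing as viability; hits lower the growth signal relative to DMSO meaning cytotoxicity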
Protocol: ACEA_AR_antagonist is a cell-based, single-readout assay that uses 22Rv1, a human prostate cancer cell line, with measurements taken at 80 hours after chemical dosing in a 384-well plate, although TO5 and TO6 (mc0.srcf) used a 96-well plate. Differences in plate size can be ignored given data normalization.ACEA_AR_80hr is one of two assay component(s) measured or calculated from the […] assay. It is designed to make measurements of real-time cell-growth kinetics, a form of growth reporter, as detected with electrical impedance signals by Real-Time Cell Electrode Sensor (RT-CES) technology.Data from the assay component ACEA_AR_antagonist_AUC_viability was analyzed in the positive analysis fitting direction relative to DMSO as the negative control and baseline of activity. Using a type of growth reporter, loss-of-signal activity can be used to understand changes in the viability. Furthermore, this assay endpoint can be referred to as a secondary readout, because this assay has produced multiple assay endpoints where this one serves a viability function. To generalize the intended target to other relatable targets, this assay endpoint is annotated to the cell cycle intended target family, where the subfamily is cytotoxicity.
The xCELLigence system Multi-E-Plate stations were used to measure the time-dependent response to chemicals. Each compound was tested in an eight-point, 1:4 serial dilution series starting at a maximum final concentration of 100 uM. A maximum starting concentration of 0.5% DMSO was present in the 100 uM chemical samples and was diluted along with the test article dilution series. The screen was performed in biological duplicate using two separate, 96-well, E-Plates 96 for each dilution series (n = 2). Positive controls (MG132 and testosterone) and a negative control (assay media) were tested in quadruplicate on each testing plate. Then, 0.5% and 0.125% DMSO were tested in duplicates in each plate to serve as solvent controls for the 2 highest concentrations of testing compounds: 100 uM and 25 uM. Reference compounds were tested with 8 concentrations with 1:5 serial dilutions. All screening was carried out by ACEA Biosciences, Inc. (San Diego, CA). 22Rv1 cells purchased from ATCC were maintained in media supplemented with 10% fetal bovine serum (FBS). Before screening, 22Rv1 cells were preconditioned in assay medium. Cells were then detached and seeded in E-Plates 96 in assay medium. After overnight monitoring of growth once every hour, compounds were added to […] cells and remained in the medium until the end of the experiment. Cellular responses were then recorded once every 5 min for the first 5 h, and once every hour for an additional 100 h.

SMILES	outcome	AC50
CC(=O)OCCC(C)C	inactive	–
CC(=O)c1ccc2c(c1)[C@H](NC(=O)c1ccc(F)cc1)[C@@H](O)C(C)(C)O2	inactive	–
CCCCCCCCO	inactive	–
COc1ccc2sc(C(=O)Nc3nnn[nH]3)c(OC(C)C)c2c1	–	12.9 µM (active)
O=C(O)CCN(C1(C(=O)NO)CCCC1)S(=O)(=O)c1ccc(Oc2ccc(F)cc2)cc1	inactive	–
CC(O)CN(CCN(CC(C)O)CC(C)O)CC(C)O (stereo not given)	inactive	–
CC/C(=C\C(=N/O)C(N)=O)C(C)[N+](=O)[O-] (stereo not given)	–	74.2 µM (active)
Nc1nc2ncc(CNc3ccc(C(=O)N[C@@H](CCC(=O)O)C(=O)O)cc3)nc2c(=O)[nH]1	inactive	–
Cn1c(=O)cc(Oc2ccc(F)cc2F)c2cnc(NCC(C)(C)O)nc21	inactive	–
CC1(C)C(=O)N(Br)C(=O)N1Br	inactive	–
CCOC(=O)c1ccc(C2CCC(NC[C@H](O)COc3ccc(O)c(NS(C)(=O)=O)c3)CC2)cc1 (stereo not given in full)	–	24.4 µM (active)
CC1=CC(=O)CC(C)(C)C1	inactive	–
CC(C)=CCCC(C)=CC=O	inactive	–
CNCc1ccc(NC(=O)c2c[nH]c3c2C(=O)CCC3)cc1	–	67 µM (active)
Nc1ccc(Nc2ccccc2)cc1	–	87.5 µM (active)
O=C(O)CC(O)C(=O)O (stereo not given)	inactive	–
On1ccccc1=S	–	50 µM (active)
Clc1nc(Cl)c(Cl)c(Cl)c1Cl	–	50 µM (active)
CCCCC(CC)COC(=O)c1ccc(C(=O)OCC(CC)CCCC)cc1 (stereo not given)	inactive	–
COCCOCCOCCOC	–	24.2 µM (active)

SMILES	outcome	AC50
COC(=O)CC(=O)OC	inactive	–
CCN(C(=O)c1cc(C)cc(OC[C@H](C)Nc2ccncc2)c1)C(C)C	–	11.2 µM (active)
COC(=O)c1c(Cl)c(Cl)c(C(=O)OC)c(Cl)c1Cl	–	50 µM (active)
CC(C)c1cccc(C(C)C)c1N1C(=O)c2ccc(O)cc2C1=O	–	17.6 µM (active)
CCn1nc(Cc2ccccc2)cc1C1CCN(C[C@H]2C[C@H](N(C)[C@@H](C(=O)O)C(C)C)C[C@@H]2c2cccc(F)c2)CC1	–	45 µM (active)
CC(C)=CCC/C(C)=C\CO	inactive	–
CCOC(=O)COc1ccc2c(c1)CC(NCC(O)c1cccc(Cl)c1)CC2 (stereo not given)	–	24.1 µM (active)
COCCOc1cc2cc(C(=O)NC3CCN(C(C)C)CC3)n(CC(=O)Nc3ccc(Cl)cn3)c2cn1	–	45 µM (active)
Cc1ccc(S(=O)(=O)O)cc1C	inactive	–
CCOCCOCCOCCO	inactive	–
CC[C@H](C)C(=O)O[C@H]1C[C@@H](C)C=C2C=C[C@H](C)[C@H](CC[C@@H]3C[C@@H](O)CC(=O)O3)[C@H]21	–	50 µM (active)
O=C1CCC(N2C(=O)c3ccccc3C2=O)C(=O)N1 (stereo not given)	inactive	–
CC(C)CCCCCCCOC(=O)CCCCC(=O)OCCCCCCCC(C)C	inactive	–
NC(=O)NO	inactive	–
CCOCCO	inactive	–
CC(C)(O)c1coc(S(=O)(=O)NC(=O)Nc2c3c(cc4c2CCC4)CCC3)c1	inactive	–
CCC(C)(C)C(=O)O[C@H]1C[C@@H](C)C=C2C=C[C@H](C)[C@H](CC[C@@H]3C[C@@H](O)CC(=O)O3)[C@H]21	–	32.1 µM (active)
O=C(NS(=O)(=O)/C=C/c1ccccc1)c1ccc(F)cc1Cl	–	13.1 µM (active)
COc1ccc(/C=C/S(=O)(=O)NC(=O)c2ccc(C)cc2Cl)cc1	–	22.7 µM (active)
Fc1ccccc1[C@@H](F)COC1CCC(Nc2ncnc3[nH]ncc23)CC1 (stereo not given in full)	–	50 µM (active)

— PubChem BioAssay (EPA / NIEHS)
